Inconclusive results are not listed. Calls of active or inactive are those of the source. Calls follow the shape of the dose curve; as a rule, active = well fitted activation curve with a large enough effect; inconclusive = small, poorly fitted or top-dose-only effect; inactive = no such curve, though single readings can be large or run the other way.
Assay: qHTS Assay for Rab9 Promoter Activators: Initial hit validation from the primary screen; as to activation: % of control where 0% means no effect
Details: Huh7 Rab9 promoter luciferase reporter, 24 h; series mostly up to 46.1 µM; activation: at the top concentration
Summary of the method: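 Huh7 cells stably carrying a Rab9 promoter–luciferase construct, plated in reduced-serum medium with 10% FBS, rested 2 h, then exposed to compounds in DMSO for 24 h at 37C. Luminescence read 10 min after adding Amplite luciferase reagent.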
Potency is read from the fitted curve at half-maximal effect.

Compound | activation | Potency
Cn1c(CCN2CCN(c3ccccc3)CC2)nc2cc(NC(=O)c3ccco3)ccc21 | -5.18% (inactive) | 
CN(C)C(CNC(=O)CNC(=O)c1ccc2ccccc2c1)c1ccccc1 (centres undefined) | -1.55% (inactive) | 
O=C(COc1ccccc1F)Nc1ccc(-c2nc3ccccc3s2)cc1 |  | 223 nM (active)
COCc1cc(C)nc(N/N=C/c2ccc(-c3ccc(Cl)cc3[N+](=O)[O-])o2)c1C#N | 12.7% (inactive) | 
O=C(COC(=O)c1ccc(-c2nnc(-c3ccccc3)o2)cc1)c1ccccc1 |  | 396 nM (active)
NCCOc1ccccc1-c1ccccc1 | -3.52% (inactive) | 
Cc1ccc(C(=O)NC2CCN(CC(=O)Nc3c(C)cc(C)cc3C)CC2)cc1 | -10.8% (inactive) | 
S=C1NCN(CCc2ccccc2)CN1Cc1ccccc1 | -5.55% (inactive) | 
Nc1nc(SCCO)[nH]c(=O)c1NC(=O)c1ccco1 | 6.14% (inactive) | 
COc1ccc(NC(=S)NNC(=O)c2cccs2)cc1 |  | 31500 nM (active)
OCCC1CN(Cc2nc3ccccc3s2)CCN1C1CCCC1 (centres undefined) | -5.07% (inactive) | 
CCN(CC)S(=O)(=O)c1ccc(NCc2ccccn2)nc1 | 3.98% (inactive) | 
CCOC(=O)c1ccc(-c2nnc(-c3ccc(Cl)cc3Cl)o2)cc1 |  | 705 nM (active)
CCCCn1c(CCNC(=O)c2cccs2)nc2ccccc21 | -9.29% (inactive) | 
CCC(=O)Nc1cc(-c2cc3ccccc3oc2=O)ccc1OC |  | 791 nM (active)
COCCn1c(SCc2ccc(C(=O)OC)o2)nc2cc(Cl)ccc2c1=O | -6.53% (inactive) | 
Cc1ccc(S(=O)(=O)/N=C2\C=C(Nc3cccc(C(=O)O)c3)C(=O)c3ccccc32)cc1 | -45.7% (inactive) | 

Compound | activation | Potency
CCCOP(=O)(c1ccc(N(C)C)cc1)C(O)c1cccnc1 (centres undefined) | -2.9% (inactive) | 
Cc1nnc2n(c1=O)N=C(c1ccc(Cl)cc1)CS2 |  | 888 nM (active)
O=C(NC1CCCC1)C(c1ccc(F)cc1)N(C(=O)c1csnn1)c1ccccc1 (centres undefined) | 5.07% (inactive) | 
Cc1cccc(NC(=O)CSc2nc3ccccc3o2)c1 | 7.11% (inactive) | 
C=CCc1ccc(OCCOCCNCCOC)c(OC)c1 | -10.5% (inactive) | 
Cc1nn(CCCC(=O)NCc2ccc(F)cc2)c(C)c1[N+](=O)[O-] | 1.2% (inactive) | 
COCCNC(=O)CN1C(=O)NC(c2ccccc2)(c2ccccc2)C1=O | -2.37% (inactive) | 
Cc1cccc(N2CCN(C(=S)c3ccccc3)CC2)c1 | 18.2% (inactive) | 
CC1CCc2sc(C(=O)NNC(=S)NC3CC3)cc2C1 (centres undefined) |  | 19900 nM (active)
O=C(CCc1cccc(Cl)c1)NC1CCCN(Cc2ccccc2F)C1 (centres undefined) | -12.7% (inactive) | 
O=C(CSc1nnc(-c2ccccc2)o1)Nc1ccccc1F |  | 112 nM (active)
CC1=C(C(=O)OC2CCCC(C)C2)C(c2ccccc2)NC(=O)N1 (centres undefined) | -13.1% (inactive) | 
CCCOC(=O)Cn1cnc2scc(-c3ccc(OC)cc3)c2c1=O | -8.76% (inactive) | 
CN(C)/C=N/c1c(C#N)cnn1-c1nc2ccccc2s1 | 15.4% (inactive) | 
Cc1ccc(NC(=O)NC(=O)c2ccccc2)cc1F |  | 445 nM (active)
CC(C)(C)NC(=S)NNC(=O)c1ccc2ncccc2c1 |  | 1770 nM (active)
O=C(C1COc2ccccc2O1)N1CCN(S(=O)(=O)c2ccccc2)CC1 (centres undefined) | -3.72% (inactive) | 

— PubChem BioAssay AID493200 (National Center for Advancing Translational Sciences (NCATS), 2011)
